RecA intein inh: Mtb RecA intein splicing inhibitors, primary screen, biochemical, fluorescence, HTS | cell-free RecA intein splicing | Protein RecA (Mycobacterium tuberculosis (strain ATCC 25618 / H37Rv)), P9WHJ3 | inhibition, % (no concentration beside the values) | actives 0.75% (n = 290,000); in the data active = inhibition above about 30%; inconclusive = no clear call, values can overlap the other calls;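 note: 0% = vehicle wells and 100% = reference inhibitor control wells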
Yp Topo-I inh: Yersinia pestis topoisomerase I inhibitors, primary screen, biochemical, cleavage product accumulation, plate reader, single point. DNA topoisomerase I (Yersinia pestis CO92). AID 504884, 2011. actives 0.064% (n = 360,000). activity, % at 10 µM. Y. pestis Topo-I cleavage product accumulation; in the data active = activity above about 50%, passing the limit was not always enough; inconclusive = no clear call, values can overlap the other calls
Rv3671c inh: Rv3671c serine protease inhibitors, primary screen, biochemical, fluorescence polarization, M. tuberculosis H37Rv; actives 0.048% (n = 320,000); P9WHR9; AID 2606, 2010; inhibition, % at 5.96 µM; in the data active = inhibition above about 38%;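 note: extracellular domain of Rv3671c used as enzyme; 0% = enzyme with DMSO and 100% = no enzyme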
Target sequence (P9WHR9 whole entry, looked up, the tested form may be a part): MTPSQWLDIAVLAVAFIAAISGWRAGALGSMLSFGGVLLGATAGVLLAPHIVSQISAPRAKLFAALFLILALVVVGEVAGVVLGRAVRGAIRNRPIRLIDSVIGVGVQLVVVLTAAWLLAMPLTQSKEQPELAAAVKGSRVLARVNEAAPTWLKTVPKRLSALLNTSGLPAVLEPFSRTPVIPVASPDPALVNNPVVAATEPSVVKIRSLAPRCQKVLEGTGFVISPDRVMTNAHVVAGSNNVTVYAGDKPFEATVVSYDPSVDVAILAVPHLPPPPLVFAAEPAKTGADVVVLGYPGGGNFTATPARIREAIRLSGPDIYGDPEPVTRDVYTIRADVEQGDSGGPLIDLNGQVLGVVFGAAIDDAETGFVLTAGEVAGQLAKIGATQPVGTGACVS
FadD28 binding: inhibitors of FadD28 bisubstrate probe binding, primary screen, biochemical, fluorescence polarization, single point; Mycobacterium tuberculosis FadD28 fatty-acid-AMP ligase; inhibition, % at 12.5 µM; actives 0.22% (n = 360,000); in the data active = inhibition above about 8.5%, passing the limit was not always enough; inconclusive = no clear call, values can overlap the other calls
UGM FP inh: M. tuberculosis UGM enzyme inhibitors, primary screen, biochemical, fluorescence polarization, single point; AID 504406, 2011; inhibition, % at 10 µM; actives 0.06% (n = 320,000); purified UGM, fluorescence polarization probe displacement; in the data active = inhibition above about 10%, passing the limit was not always enough; inconclusive = no clear call, values can overlap the other calls
Mtb BioA inh: M. tuberculosis BioA enzyme inhibitors, primary screen, biochemical, plate reader, single point, HTS; AID 602481, 2012; actives 0.096% (n = 360,000); 7,8-diaminopelargonic acid synthase BioA (Mycobacterium tuberculosis); inhibition, % at 9.99 µM; purified M. tuberculosis BioA enzyme; in the data active = inhibition above about 40%; inconclusive = no clear call, values can overlap the other calls
GFP chromo cs: counter-screen: blocks GFP chromophore formation, dose response, counter-screen, biochemical, fluorescence, homogeneous | shares compounds with RecA intein inh | cell-free GFP chromophore formation | EC50, µM | actives 83% (n = 2,100) | AID 434968, 2010; call rule not given here
An asterisk follows results filed as active; ? = inconclusive; . = no result shown. Only some compounds are listed: those with a hit (about 0.82% of all), similar ones and a draw of the others.

SMILES	RecA intein inh	Yp Topo-I inh	Rv3671c inh	FadD28 binding	UGM FP inh	Mtb BioA inh	GFP chromo cs
CC(C)(C)C(=O)Nc1ccc(N=Nc2ccccc2)cc1	35*	-1	-6	-1	-5	0	8.7*
Cc1onc(-c2c(Cl)cccc2Cl)c1C(=O)N1C(C)CCCC1C (centres undefined)	81*	6	-10	-3	7	1	>38
COc1ccc(C(N)c2nccc3cc(OC)c(OC)cc23)cc1OC (centres undefined)	92*	1	-65	-1	0	4	>38
O=C(CCl)Nc1cccc(S(=O)(=O)N2CCCCCC2)c1	44*	6	-8	-2	2	.	33*
Nc1c(N2CCOCC2)cc(Cl)c2nonc12	0	-4	-7	1	0	1	.
COc1cc(C2(c3ccc(O)c(OC)c3)C(=O)Nc3c(Br)cc(Br)cc32)ccc1O	49*	-5	0	-5	4	4	12*
COc1cccc(-c2ccc3n(c2=O)C[C@@H]2[C@@H](CO)[C@H](C(=O)NCC4CC4)N(C(C)=O)[C@H]32)c1	.	.	.	.	.	-2	.
O=C(OCn1ncc(Br)c(Br)c1=O)c1ccc(F)cc1	73*	2	-5	0	-3	-1	2.2*
COCc1[nH]nc2c1C(c1ccnc3ccccc13)C(C#N)=C(N)O2 (centres undefined)	7	1	1	-3	-1	0	.
Cc1[nH]c2ccccc2c1CCNC(=O)c1ccc2c(c1[N+](=O)[O-])C(=O)c1ccccc1C2=O	84*	-39	17	-2	0	-2	31*
Cc1ccc(S(=O)(=O)N(C)C[C@@H]2Oc3ccc(NS(=O)(=O)c4ccc(F)cc4)cc3CC(=O)N([C@H](C)CO)C[C@@H]2C)cc1	.	.	.	.	.	2	.
CC1(C)c2ssc(=S)c2-c2ccccc2N1C(=O)CSC1=NCCS1	51*	6	4	-1	-3	0	4.6*
CCN(CC)CC(=O)Nc1sc(C)cc1C(=O)c1ccccc1	-1	48	-15	-2	1	-1	.
COC(=O)c1ccccc1S(=O)(=O)N1CCC(NC(=O)c2ccccc2)CC1	45*	1	6	-1	0	1	>38
CCOC(=O)/C=c1\s/c(=C(\C#N)C(N)=O)n(-c2ccccc2)c1=O	49*	10	-12	-2	-2	0	24*
CO[C@H]1CN(C)C(=O)c2cc(NC(C)=O)ccc2OC[C@@H](C)N(Cc2ccccc2F)C[C@@H]1C	.	.	.	.	.	2	.
Cn1nc([N+](=O)[O-])c(C(C#N)c2nc3ccccc3n2C)c(Cl)c1=O (centres undefined)	-10	-6	18	12*	0	.	.
NS(=O)(=O)c1ccc(Sc2nc3ccccc3s2)c([N+](=O)[O-])c1	24	-13	5	-1	0	-1	.
COc1ccc(/C=N/n2c(N)c(S(=O)(=O)c3cccs3)c3nc4ccccc4nc32)cc1OC	-5	1	-13	-2	0	0	.
O=C(Nc1ccccc1)NN(C(=O)CCl)c1ccccc1	68*	6	2	-2	-1	0	15*
COc1ccc(/C=C2\SC(=S)N(CCCCCC(=O)Nc3cc(C)on3)C2=O)cc1OC	2	1	5	-1	0	-1	.
Cc1cccc(/C=C/c2nc3ccccc3c(=O)n2Cc2ccccc2)c1	3	20	-20	-1	-1	.	.
C[C@H](CO)N1C[C@H](C)[C@H](CN(C)Cc2ccc(Oc3ccccc3)cc2)Oc2cc(-c3ccncc3)ccc2S1(=O)=O	.	.	.	.	.	-2	.
COc1cccc(S(=O)(=O)N[C@H]2CC[C@@H](CCn3cc(-c4ccccc4OC)nn3)O[C@@H]2CO)c1	.	.	.	.	.	6	.
NC(=O)c1c(-c2cccs2)csc1N	67*	.	13	.	-2	.	13*
SMILES	RecA intein inh	Yp Topo-I inh	Rv3671c inh	FadD28 binding	UGM FP inh	Mtb BioA inh	GFP chromo cs
COCc1[nH]nc2c1C(c1ccc(OC)c(OC)c1)C(C#N)=C(N)O2 (centres undefined)	56*	6	1	0	-1	3	31*
COc1cc(NC(=O)NS(=O)(=O)c2ccc(C)cc2)cc(OC)c1	-2	0	3	-3	-3	-2	.
COc1ccc(C(C#N)c2cnccn2)cc1OC (centres undefined)	0	1	-4	-3	1	-1	.
Cc1ccc(NC2=C(NCCO)C(=O)c3ccccc3C2=O)cc1	71*	-22	-179	-1	5	.	20*
COc1ccc(C(=O)Nc2ccc(O)c3ccccc23)cc1	98*	-10	-20	0	-1	1	0.22*
COc1ccccc1-c1cc(C(F)(F)F)nc(NCc2cccs2)n1	7	13	-11	-2	-1	-1	.
O=C(OCn1ncc(Cl)c(Cl)c1=O)c1cccc(C(F)(F)F)c1	94*	-5	-26	-1	0	-3	1.6*
COc1ccc(NC(=O)Nc2ccc3c(c2)C(=O)N([C@@H](C)CO)C[C@H](C)[C@H](CN(C)C(=O)c2ccccc2)OCCCC[C@@H](C)O3)cc1	.	.	.	.	.	-1	.
O=C(Cc1ccncc1)NCC[C@H]1CC[C@H](NC(=O)Nc2ccc(Cl)cc2)[C@H](CO)O1	.	.	.	.	.	1	.
CCOC(=O)c1c(C)oc2c1c(C(c1ccccc1)N1CCOCC1)c(O)c1ccccc12 (centres undefined)	-3	-2	-4	-2	-4	-1	.
CC(C)C#Cc1ccc2c(c1)O[C@H](CN(C)S(C)(=O)=O)[C@H](C)CN([C@@H](C)CO)S2(=O)=O	.	.	.	.	.	1	.
O=C(Oc1ccc(N(C(=O)c2ccncc2)S(=O)(=O)c2ccc(Cl)cc2)cc1)c1ccncc1	38*	5	-2	-1	-4	2	33*
CCCCNC1C(CC)C(CCC)C(C#N)(C#N)C1(C#N)C#N (centres undefined)	76*	-4	1	-2	4	-1	12*
CCC(=O)OCCNc1cc(Sc2nccn2C)c2nonc2c1[N+](=O)[O-]	87*	4	4	1	-2	.	4.8*
CC1=NN(c2ccc(Cl)cc2)C(=O)C1C(c1cccc(O)c1)c1c(C)[nH]n(-c2ccc(Cl)cc2)c1=O (centres undefined)	88*	1	-18	8	0	.	2.3*
COc1ccc2nc(C)cc(SCC(=O)NNC(=O)COc3ccccc3)c2c1	-3	-2	-3	-2	2	.	.
CCN1C(=O)NC(=O)/C(=C\c2cn(CC(=O)O)c3ccccc23)C1=O	3	.	-13	.	0	.	.
COc1ccc(OC)c(NC(=O)Cc2ccc(NC3=NC4CS(=O)(=O)CC4S3)cc2)c1 (centres undefined)	38*	7	0	0	0	0	>38
